High-throughput results from PubChem BioAssay.
Hits are enriched below; roughly 11% of the tested compounds scored in any of these assays.
IMPase Li cell – qHTS Assay for Identifying the Cell-Membrane Permeable IMPase Inhibitors: Potentiation with Lithium | CHO-M1 cells, IP1 TR-FRET (IP-One), carbachol + lithium | Potency, µM (series often up to 59.4 µM), for the others: at the highest dose activity, negative = IMPase inhibition, most hits filed as inhibitors | actives 0.35% (n = 210,000) | AID 1457, 2008; active means well fitted inhibition curve with a large enough effect; inconclusive means small, poorly fitted or top-dose-only effect; inactive means no such curve, though single readings can be large or run the other way;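 further: IP1 builds up when IMPase is blocked and the TR-FRET signal falls; potency means the concentration at half of the fitted maximal effect; plate controls were basal vehicle for no effect and high inhibitor control for full effect; nearly all actives have a fitted effect of over 50% in size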
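CHO cells stably expressing M1 receptor (2000/well) were cultured 16–30 h, then exposed to compounds with a small lithium addition for 30 min at 37C. IP1 was measured by TR-FRET competition; AC50 from Hill fits.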
HPGD inh – qHTS Assay for Inhibitors of HPGD (15-Hydroxyprostaglandin Dehydrogenase); purified HPGD, NADH fluorescence kinetic, PGE2 substrate; Potency, µM, inactives show at the top dose activity change, negative = inhibition, actives largely listed as inhibitors; actives 4.3% (n = 150,000); further: potency means the concentration at half of the fitted maximal effect
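20 nM HPGD preincubated 15 min at room temperature with compound in 50 mM Tris-HCl pH 8, 0.01% Tween 20. Started with 1 mM NAD+ and 30 uM prostaglandin E2; NADH fluorescence (360/450 nm) read 5 times over 30-s intervals, last minus first.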
ALDH1A1 inh – qHTS Assay for Inhibitors of Aldehyde Dehydrogenase 1 (ALDH1A1); Purified ALDH1A1, NADH fluorescence, propionaldehyde substrate; Potency, µM (titrated, usually from 75.3 µM), without a hit: at the highest dose activity, negative = inhibition, most hits filed as inhibitors; actives 7.3% (n = 220,000); AID 1030, 2008;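 further: potency means the concentration at half of the fitted maximal effect; plate controls were no enzyme wells and a reference inhibitor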
Target sequence (P00352 whole entry, looked up): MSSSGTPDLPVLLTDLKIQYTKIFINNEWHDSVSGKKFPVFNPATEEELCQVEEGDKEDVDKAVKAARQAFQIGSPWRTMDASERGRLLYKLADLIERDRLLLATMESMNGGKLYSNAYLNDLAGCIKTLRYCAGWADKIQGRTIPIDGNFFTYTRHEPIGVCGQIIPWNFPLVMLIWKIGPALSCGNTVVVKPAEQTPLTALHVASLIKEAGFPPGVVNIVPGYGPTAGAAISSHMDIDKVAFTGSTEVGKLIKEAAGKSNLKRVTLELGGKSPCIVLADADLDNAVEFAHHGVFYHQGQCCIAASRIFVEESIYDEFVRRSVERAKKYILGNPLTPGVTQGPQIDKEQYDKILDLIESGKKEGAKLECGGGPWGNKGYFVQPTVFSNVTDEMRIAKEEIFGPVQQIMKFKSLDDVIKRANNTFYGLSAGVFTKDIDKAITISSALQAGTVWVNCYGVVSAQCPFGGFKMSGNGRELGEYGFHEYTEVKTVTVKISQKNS
IMPase inh – qHTS Assay for Identifying the Cell-Membrane Permeable IMPase Inhibitors. Inositol monophosphatase 1 (Rattus norvegicus), P97697. CHO-M1 cells, IP1 accumulation, HTRF TR-FRET ratio. inhibition (IP1 accumulation), % at 46.1 µM. 120,000 tested, under 10 active. AID 901, 2007; active means well fitted curve in the direction sought with a large enough effect in the signal ratio, not every such curve was filed as active; inconclusive means small, poorly fitted or top-dose-only effect, or a change in a side signal; inactive means no such curve, though single readings can be large or run the other way; the % refers to the signal ratio;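 further: cells stimulated with carbachol in lithium chloride buffer; plate controls were DMSO basal wells for no effect and reference inhibitor wells for full effect; higher means more IMPase inhibition seen as more IP1 and lower FRET ratio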
Target sequence (P97697 whole entry, looked up): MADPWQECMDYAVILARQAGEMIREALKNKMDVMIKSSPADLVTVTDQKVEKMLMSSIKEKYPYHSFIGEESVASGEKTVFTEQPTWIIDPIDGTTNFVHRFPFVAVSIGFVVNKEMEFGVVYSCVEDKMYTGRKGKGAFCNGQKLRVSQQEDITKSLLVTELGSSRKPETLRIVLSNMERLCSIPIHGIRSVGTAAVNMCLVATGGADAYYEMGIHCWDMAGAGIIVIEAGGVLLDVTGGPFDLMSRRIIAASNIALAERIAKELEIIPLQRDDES
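In this qHTS, compounds (final up to 46 uM) act on CHO-M1 cells that are then activated through the M1 receptor with carbachol, in pH 7.4 buffer containing 50 mM LiCl, for 30 min. IP1 accumulation is quantified by the IP-One immunoassay.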
PNC assembly inh – High Content Assay for Compounds that inhibit the Assembly of the Perinucleolar Compartment. PC3M PTB-GFP, PNC prevalence imaging, 16 h; stronger effect = lower value. activity change (PNC), negative = inhibition, % at 10 µM. actives 3.1% (n = 140,000). AID 2417, 2010;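 active means readout at or below -70, meaning at least 70% loss of cells showing the perinucleolar compartment, a nuclear body marking cancer cells; inconclusive means readout between -30 and a set limit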;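 further: plate controls were DMSO wells for no effect and camptothecin positive control wells for full effect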
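PC3M cells stably expressing PTB-GFP, 750–1000 cells/well, treated 16 h at 37 °C with compound (23 nl of library stock), in duplicate. After paraformaldehyde fixation and Hoechst stain, imaged at 20x; PNC prevalence scored by image analysis.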
Starred values were filed as active, the others as inactive; ? = inconclusive; · = no result shown; [ ] = remark or other dose. Unless noted, the call rests on the fitted dose curve; in most records, active means well fitted inhibition curve with a large enough effect (not every such curve was filed as active); inconclusive means small, poorly fitted or top-dose-only effect, or another doubt; inactive means no such curve, though single readings can be large or run the other way. Unless noted, on the % scale 0 is the no-effect control and ±100 the full control effect.

SMILES	IMPase Li cell	HPGD inh	ALDH1A1 inh	IMPase inh	PNC assembly inh
CCC(C)(C)NC(=O)c1cc([N+](=O)[O-])ccc1N1CCOCC1	-2.1%	-10.2%	2.5%	0.2	18.8
CCN(CCO)c1ccc(NC(=S)Nc2cccc(S(=O)(=O)N(C)C)c2)cc1	15.0%	·	25.1µM*	·	·
Cc1cnc(C)c(N2CCC(C(=O)NCc3cccs3)CC2)n1	3.6%[38.3 µM]	-12.5%	20.9%	-2.9	-126.9*
O=c1c(-c2cc(F)cc(F)c2)nc2cncnc2n1Cc1ccccc1	1.6%	·	?	·	·
Fc1ccc(CO/N=C2\CCCc3nonc32)cc1	30.6%	·	3.3%	·	·
COc1ccc(C(=O)c2sc3nc(-c4ccccc4)ccc3c2N)cc1	-2.2%	-13.8%	?	·	-13.9
C[C@H]([C@H](C)N1CC(=O)NC(=O)C1)N1CC(=O)NC(=O)C1	-0.1%	·	?	·	·
N#Cc1cccc(N=c2ssnc2Cl)c1	-4.8%	·	1.26µM*	·	·
Cc1ccc(S(=O)(=O)CC(=O)Nc2ccc(Cl)cn2)cc1	-8.1%	·	-9.3%	·	·
Brc1cccc(-c2nnc3n2CCCCC3)c1	25.1%[38.3 µM]	6.31µM*	-11.8%	8.9	-26.3
COC(=O)C1=C(C)NC(C)=C(C(=O)OCCNCc2ccccc2)C1c1cccc([N+](=O)[O-])c1 (configuration not stated)	16.0%	-21.5%	-8.5%	·	·
O=c1c2ccccc2nc(-c2ccc(Cl)cc2)n1CCCOc1ccccc1F	·	·	·	4.9	·
Cc1nn(-c2ccccc2)c2c1C1(C(=O)N(C)c3ccccc31)C(C#N)=C(N)O2 (configuration not stated)	20.7%[38.3 µM]	-0.9%	?	12.0	?
O=C(O)C1CCCN(S(=O)(=O)c2cccs2)C1 (configuration not stated)	-0.2%	-14.0%	1.0%	2.2	-100.0*
Cc1cc2nc(-c3ccco3)cc(C(F)(F)F)n2n1	26.7%[38.3 µM]	-27.8%	14.1µM*	4.5	?
COC(=O)c1c[nH]n2c(=O)cc(C)nc12	-1.6%[38.3 µM]	-21.3%	-6.7%	-5.8	-2.5
CCOC(=O)N/N=C\c1ccc(-c2cccc(C(F)(F)F)c2)o1	5.1%	·	-5.6%	·	·
O=C1C(NS(=O)(=O)c2ccc(Cl)cc2)=C(N2CCCCC2)C(=O)c2ccccc21	49.2%	-17.2%	8.91µM*	20.5	?
CO[C@H]1COC(=O)[C@H](C)NC(=O)C/C=C\[C@@H](C)[C@H](OC)COC(=O)C/C=C\[C@@H]1C	·	·	2.4%[13.5 µM]	·	·
CCC(C)(C)NC(=O)C(c1ccc(C)cc1)N(Cc1ccco1)C(=O)Cn1nnc2ccccc21 (configuration not stated)	6.7%	-9.6%	-1.2%	-2.9	-100.0*
CN(C)S(=O)(=O)c1cccc(-n2sc3ccccc3c2=O)c1	7.4%	·	0.224µM*	·	·
O=[N+]([O-])/C=C/c1cn(Cc2ccc(F)cc2)c2ccccc12	32.0%[38.3 µM]	-21.2%	?	4.0	59.5
CCOC(=O)c1c(-c2ccc(OC)cc2)csc1/N=C/C1C(=O)CCCC1=O	6.9%	·	5.01µM*	·	·
CCOc1nc(Nc2ccc(OC)cc2)nc(OCC)n1	18.9%[38.3 µM]	-12.0%	-0.6%	-4.9	?
Cc1cc(S(=O)(=O)Nc2cc3c(cc2NCc2ccccc2)n(C)c(=O)n3C)ccc1F	·	·	·	2.9	·
SMILES	IMPase Li cell	HPGD inh	ALDH1A1 inh	IMPase inh	PNC assembly inh
COc1ccc(CSc2nnnn2-c2ccccc2)cc1	19.4%[38.3 µM]	-8.6%	11.2µM*	0.2	35.1
CC(Sc1n[nH]c(N)n1)C(=O)C12CC3CC(CC(C3)C1)C2 (configuration not stated)	10.5%[38.3 µM]	-15.4%	?	1.6	30.7
C#Cc1ccc([C@@H]2C=C(C(=O)O)O[C@H](OCc3ccc(CO)cc3)C2)cc1	1.6%	·	-13.1%	·	·
COC(=O)c1cc2cc(NS(=O)(=O)c3ccc(C)cc3)ccc2s1	6.4%	-15.0%	-0.8%	-7.7	-100.0*
N#Cc1c(NC(=O)CSc2ncnc3sccc23)oc(-c2ccco2)c1-c1ccco1	-15.8%[38.3 µM]	?	10µM*	-5.7	1.2
Nc1ncnc2nc[nH]c12	-3.2%	-10.8%	3.9%	·	·
O=C(c1ccccc1)N1CCN(C(=S)NCc2ccc3c(c2)OCO3)CC1	-4.5%	31.6µM*	17.8µM*	·	71.1
O=C(NCc1ccc(-n2cccc2)cc1)c1cccc(F)c1	4.4%	·	15.8µM*	·	·
O=C(CSc1cccs1)NCCc1ccccc1	0.9%	14.1µM*	-6.5%	·	?
COc1cc(OC)cc(C(=O)N[C@H](C(=O)OCC(=O)Nc2ccc(C(C)C)cc2)C(C)C)c1	·	·	?	-2.5	69.0
COc1ccccc1CN1CCCC2(CCN(C(=O)c3cnccn3)CC2)C1	33.4%	-4.6%	-6.2%	·	·
CCOc1ccccc1NS(=O)(=O)c1cn(C)nc1C	1.7%	·	0.8%	·	·
Cc1ccc(Cn2nnc3c(=O)[nH]c(C4CCCN(S(=O)(=O)c5ccccc5)C4)nc32)cc1 (configuration not stated)	-12.8%[38.3 µM]	-14.4%	-8.8%	3.1	12.5
COc1ccc(-n2ncc3c(=O)n(Cc4c(F)cccc4Cl)cnc32)cc1	9.0%	·	28.2µM*	·	·
Cc1cc(/C=N/Nc2ccc([N+](=O)[O-])cn2)c(C)n1-c1ccccc1	32.9%[38.3 µM]	-6.6%	?	1.9	-1.1
O=Cc1ccc(N2CCCC2)c([N+](=O)[O-])c1	4.2%	·	?	·	·
COc1ccc(CN=C2NC(=O)CC(C(=O)Nc3cc(C)cc(C)c3)S2)cc1 (configuration not stated)	0.4%	1.0%	4.8%	·	-83.9*
Cc1ccc(C2=NNC(=O)C(P(=O)(c3ccccc3)c3ccccc3)C2)cc1 (configuration not stated)	1.8%	·	10.8%	·	·
Cc1nonc1OC(C)CNc1ccc([N+](=O)[O-])cc1 (configuration not stated)	20.9%[38.3 µM]	28.2µM*	?	1.3	?
CCCn1c(SCC(=O)Nc2cc(S(=O)(=O)N(C)C)ccc2OC)n[nH]c1=O	-6.9%	·	-5.1%	·	·
CCn1c(SCC(=O)Nc2cc3oc4ccccc4c3cc2OC)nnc1-c1cccs1	28.0%[38.3 µM]	-4.2%	12.6µM*	3.6	30.7
COc1ccc(CCNC(=O)c2ccc(Cl)c(S(=O)(=O)N(C)c3ccccc3)c2)cc1	-5.7%	-15.3%	-0.4%	·	-88.5*
O=C(CSc1nnc2c3ccccc3c3ccccc3c2n1)Nc1ccccc1F	?	-15.8%	8.91µM*	-0.2	24.0
O=C(CN1C(=O)S/C(=C/c2cccnc2)C1=O)N1CCOCC1	4.3%	-8.2%	?	·	4.9
O=C(Nc1nc(-c2ccccn2)cs1)C1CC(=O)N(c2ccc3c(c2)OCCO3)C1 (configuration not stated)	-3.7%	-9.3%	?	·	?
